# This is part of a sample that, as a whole, favours compounds with a hit. Of some 79,000 tested, about 15% had one in any assay. Values without a mark were called inactive. The source made the active and inactive calls. Rule as the data show it: active = growth inhibition above about 70%; inactive = the rest.
# What was measured:
# [1] = NCI Yeast Anticancer Drug Screen. Data for the rad50 strain (AID 155);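 also: 0% = growth of vehicle-only cultures of the same strain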; conditions: S. cerevisiae rad50 strain growth inhibition, hits give high values
# Summary of the method: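 Inhibition values express reduced yeast growth in compound-treated cultures relative to vehicle-treated controls.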
# [2] = NCI Yeast Anticancer Drug Screen. Data for the mec2-1 strain (AID 157); conditions: S. cerevisiae mec2-1 strain, hits give high values
# Summary of the method: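 Vehicle-treated cultures served as reference for growth inhibition of compound-exposed mec2-1 yeast.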
# [3] = NCI Yeast Anticancer Drug Screen. Data for the sgs1 mgt1 strain (AID 161);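 also: 0% = growth of cultures given vehicle only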; conditions: S. cerevisiae sgs1 mgt1 strain, hits give high values
# Summary of the method: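 Test agents were incubated with a DNA-repair-mutant yeast strain. Growth was then read and compared against vehicle-treated controls.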
# [4] = NCI Yeast Anticancer Drug Screen. Data for the cln2 rad14 strain (AID 165);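 also: 0% = growth equal to vehicle treated cultures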; conditions: S. cerevisiae cln2 rad14 strain, hits give high values
# Summary of the method: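 Each compound was tested on cln2 rad14 yeast. Inhibition of growth was calculated against vehicle-exposed controls.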
# [5] = NCI Yeast Anticancer Drug Screen. Data for the bub3 strain (AID 167); conditions: S. cerevisiae bub3 mutant strain, hits give high values
# Summary of the method: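 Steps: expose the mutant yeast strain to compound; grow alongside vehicle-treated cultures; measure growth; express inhibition against the vehicle cultures.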
# [6] = NCI Yeast Anticancer Drug Screen. Data for the mlh1 rad18 strain (AID 175); conditions: S. cerevisiae mlh1 rad18 strain growth inhibition, hits give high values
# Summary of the method: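 Vehicle-treated cultures served as the reference for growth inhibition in a yeast strain carrying DNA damage repair alterations exposed to each compound.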
# [7] = at 5.0 µM (retest, dose inferred, filed as 0.5)
# [8] = at 50.0 µM (retest, dose inferred, filed as 5.0)
SMILES,"growth inhibition [1, 7]","growth inhibition [1, 8]",growth inhibition ([1]; at 50.0 µM),"growth inhibition [2, 7] [%]","growth inhibition [2, 8]",growth inhibition ([2]; at 50.0 µM),"growth inhibition [3, 7]","growth inhibition [3, 8]",growth inhibition ([3]; at 50.0 µM),"growth inhibition [4, 7]","growth inhibition [4, 8]",growth inhibition ([4]; at 50.0 µM),"growth inhibition [5, 7]","growth inhibition [5, 8]",growth inhibition ([5]; at 50.0 µM),"growth inhibition [6, 7]","growth inhibition [6, 8]",growth inhibition ([6]; at 50.0 µM)
CCOC(=O)C[n+]1c(C)sc2ccccc21,-4%,23%,78.4% (active),-3,28%,40.1%,0%,54%,37.6%,-7%,18%,17.6%,-6%,15%,39.6%,-3%,43%,19.2%
C=C(CN(C)C)C(=O)c1ccccc1C,-2%,65%,87.6% (active),-8,88% (active),78.7% (active),13%,86% (active),85% (active),-17%,45%,65.8%,-11%,89% (active),91.1% (active),-4%,97% (active),97% (active)
COc1cc(C2C(Cl)C(=O)N2NC(=O)c2ccc(NC(C)=O)cc2)cc(OC)c1OC (configuration not stated),1%,-16%,-8.6%,-9,-16%,-10.1%,-9%,-7%,8.15%,-16%,-5%,19.1%,3%,-2%,-9.3%,-10%,3%,12.3%
CC1C/C(=C\c2ccc(O)c(O)c2)C(=O)/C(=C/c2ccc(O)c(O)c2)C1 (configuration not stated),22%,71% (active),52.4%,20,67%,32.3%,17%,66%,47.5%,7%,65%,41%,16%,67%,19.9%,27%,84% (active),21.6%
C1=CC2OC2CCCCCCCC1 (mixture of isomers),7%,75% (active),83.2% (active),0,80% (active),62.5%,2%,78% (active),84.8% (active),-2%,59%,31.6%,-5%,73% (active),50.7%,1%,90% (active),70.9% (active)
Cc1ccc(-c2oc(C=Nc3ccccc3)c([N+](=O)[O-])c2-c2ccc(C)cc2)cc1,11%,72% (active),73.3% (active),13,70% (active),64.5%,26%,73% (active),70.9% (active),36%,74% (active),42.2%,46%,95% (active),41.7%,52%,91% (active),75.8% (active)
C[N+]1(C)CCCC(OCCCCCCCCCCCCCCOC2CCC[N+](C)(C)C2)C1 (configuration not stated),14%,95% (active),87.9% (active),34,98% (active),80.5% (active),35%,97% (active),98.8% (active),37%,92% (active),98.2% (active),37%,94% (active),97.6% (active),77% (active),97% (active),99% (active)
CCC(C)(O)C#Cc1ccc(C)nc1 (configuration not stated),2%,6%,16.1%,0,3%,9.4%,-2%,2%,7.7%,0%,-1%,14.5%,1%,-1%,13.8%,-12%,4%,0.4%
C=CCN1/C(=C\C=C\c2ccc3cc(C)ccc3[n+]2CC=C)C=Cc2cc(C)ccc21,58%,97% (active),90.5% (active),63,99% (active),91.1% (active),90% (active),98% (active),92.6% (active),78% (active),98% (active),91.9% (active),83% (active),98% (active),91% (active),79% (active),98% (active),89.2% (active)
CC(=O)NNc1nc(C)c(C(=O)NNC(=O)C(=O)Nc2c(C)cccc2C(C)C)s1,3%,85% (active),43.1%,1,88% (active),33%,6%,89% (active),47%,0%,49%,9%,4%,87% (active),37.5%,-4%,74% (active),44.1%
CC(C)C(CC(C)(C)C)OC(=O)Nc1cccc2ccccc12 (configuration not stated),0%,96% (active),13.1%,-1,98% (active),26.4%,0%,97% (active),61.8%,-17%,95% (active),6.15%,11%,96% (active),61.1%,-3%,97% (active),58.1%
O=C(Cc1ccc(C2=NCCN2)cc1[N+](=O)[O-])c1ccc(C2=NCCN2)cc1,-3%,73% (active),49.2%,-7,35%,89.6% (active),0%,55%,26.8%,-5%,16%,25%,-8%,71% (active),49.3%,-5%,68%,68.7%
COc1ccccc1NC(=S)N/N=C(/C)c1ccccn1,22%,78% (active),-30.1%,22,66%,-8.7%,34%,61%,18.4%,32%,56%,-3.95%,54%,77% (active),13.5%,13%,64%,-2.3%
COc1cc(CC#N)c(NC(C)=O)cc1OC,0%,-4%,-2.3%,-41,-3%,28.6%,0%,-2%,-8.45%,1%,-2%,41%,-7%,-7%,6.05%,-1%,-3%,9.1%
O=C(/C(Cl)=N/O)c1ccccc1,80% (active),99% (active),98.8% (active),47,100% (active),99.2% (active),51%,99% (active),49.3%,38%,99% (active),58%,91% (active),99% (active),99% (active),62%,99% (active),50%
COc1cccc2c1C(=O)c1c(O)c3c(c(O)c1C2=O)CC(O)(C(C)=O)CC3OC1CC(N/C(C)=C/C(C)=O)C(O)C(C)O1 (configuration not stated),91% (active),95% (active),88.5% (active),65,98% (active),90% (active),45%,98% (active),88.9% (active),60%,98% (active),88.4% (active),69%,98% (active),85.8% (active),79% (active),97% (active),88.4% (active)
C1=C(CC2=C[P+](c3ccccc3)(c3ccccc3)C=C(c3ccccc3)O2)OC(c2ccccc2)=C[P+]1(c1ccccc1)c1ccccc1,17%,96% (active),87.4% (active),8,98% (active),88% (active),35%,98% (active),86.2% (active),25%,98% (active),85.4% (active),32%,98% (active),90.5% (active),6%,95% (active),90.8% (active)
CCCCCCCCCCNC(=O)C[n+]1cccc(C(=O)Nc2ccccc2)c1,4%,99% (active),99.7% (active),10,100% (active),99.8% (active),-13%,100% (active),99.9% (active),3%,99% (active),99.2% (active),-1%,99% (active),99.6% (active),28%,100% (active),99.8% (active)
CC(C)=CCc1c2c(c3occ(-c4ccc(O)c(O)c4)c(=O)c3c1O)C=CC(C)(C)O2,16%,90% (active),90.8% (active),29,95% (active),94.1% (active),9%,93% (active),94.8% (active),-25%,76% (active),91.5% (active),-7%,94% (active),89% (active),-2%,90% (active),90.8% (active)
